# About 1,000 (1.4%) of roughly 69,000 compounds showed an effect of 50% or more. For the sample, strong results were picked, then their nearest neighbours and some compounds at random.
# Tested on: Leishmania donovani
# Assay: Leishmania intramacrophage assay
# Format: functional, organism-based
# Design: scale not given: in the data most compounds retested in dose-response had high values
structure (smiles),measurement,setting,value
CO[C@H]1CCN(Cc2ccoc2)C[C@@H]1Cc1ccccc1.O=C(O)C(F)(F)F,Percent Effect,"30.3 µM, […]",25.61%
COc1c(C)cnc(CSc2nnc(NC3CC3)s2)c1C,Percent Effect,"30.3 µM, […]",13.54%
O=C(NCC(=O)N1CCCC(c2ccccc2)CC1)c1ccoc1 (centres undefined),Percent Effect,30 µM,24.45%
O=C([C@H]1CCCO1)N1CCc2ncc(CN3CCOCC3)n2CC1,Percent Effect,"30.3 µM, […]",32.4%
Cc1cnn(CC(C)NCc2ccc(OCC(N)=O)cc2)c1 (centres undefined),Percent Effect,30 µM,8.68%
Cc1c(CN2CC[C@@H](N3CCC(O)CC3)[C@H](O)C2)[nH]c2ccc(F)cc12,Percent Effect,"30.3 µM, […]",26.65%
Cc1ccc2[nH]c(CN3CC[C@@H](N4CCN(C)CC4)[C@H](O)C3)c(C)c2c1,Percent Effect,"30.3 µM, […]",23.41%
Cc1c(CN2CC[C@@H](N3CCC(O)CC3)[C@H](O)C2)[nH]c2ccc(Cl)cc12,Percent Effect,"30.3 µM, […]",82.7%
O=C(c1ccc(S(=O)(=O)NCc2ccon2)cc1)N1CCOCC1,Percent Effect,"30.3 µM, […]",0.2735%
Oc1ccc(-c2c(-c3ccccc3)ncn2C2CCNC2)cc1 (centres undefined),Percent Effect,"30.3 µM, […]",-26.99%
Cc1nc[nH]c1-c1c(-c2ccccc2)ncn1C1CCNC1 (centres undefined),Percent Effect,"30.3 µM, […]",-1.128%
CCOc1ccc(-c2c(-c3ccccc3)ncn2C2CCNC2)cn1 (centres undefined),Percent Effect,"30.3 µM, […]",76.3%
Cc1nc(C)n(CC2CCCN(c3ncnc4sccc34)C2)n1 (centres undefined),Percent Effect,"30 µM, 30.03 µM",-10.34%
Cc1nc(C)n(CC2CN(c3ncnc4[nH]ccc34)CCO2)n1 (centres undefined),Percent Effect,"30 µM, 30.03 µM",-5.028%
Cc1nc(C)n(CC2CCCN(c3ncnc4c3CCC4)C2)n1 (centres undefined),Percent Effect,"30 µM, 30.03 µM",28.07%
Cc1nc(CN2CCN(c3ncnc4ccccc34)CC2)no1,Percent Effect,"30.3 µM, […]",19.7%
Cc1nc(C)n(CC2CCCN(c3ncnc4[nH]ccc34)C2)n1 (centres undefined),Percent Effect,"30 µM, 30.03 µM",52.77%
Cc1nc(C)n(CC2CCCN(c3ncnc4ccsc34)C2)n1 (centres undefined),Percent Effect,"30 µM, 30.03 µM",35.24%
CCc1nc(CN2CCCN(c3ncnc4ccccc34)CC2)no1,Percent Effect,"30 µM, 30.03 µM",55.68%
CCc1nc(CN2CCCN(c3ncnc4ccsc34)CC2)no1,Percent Effect,"30.3 µM, […]",27.83%
Cc1nc(C)n(CC2CCCN(c3ncnc4ccccc34)C2)n1 (centres undefined),Percent Effect,30 µM,54.57%
COCC1CN(C(=O)COc2ccccc2C)Cc2ncn(C)c21.O=C(O)C(F)(F)F (centres undefined),Percent Effect,"30.3 µM, […]",12.02%
Cc1ccc(CN2CCn3c(COc4cccnc4)cnc3C2C)o1.O=C(O)C(F)(F)F.O=C(O)C(F)(F)F (centres undefined),Percent Effect,"30.3 µM, […]",-4.64%
CCCn1cc(C(=O)N[C@H]2CC[C@H](n3cnnc3)CC2)c(C)n1,Percent Effect,"30.3 µM, […]",11.19%
O=C(O)C(F)(F)F.O=S(=O)(c1cccs1)N1CC[C@H]2[C@H]1CCN2c1ncccn1,Percent Effect,"30.3 µM, […]",-1.813%
Cc1csc(CN2C[C@@H]3CN(S(C)(=O)=O)CCO[C@@H]3C2)n1,Percent Effect,"30.3 µM, […]",20.2%
Cc1csc(CN2C[C@@H]3CN(CC4CCOCC4)CCO[C@@H]3C2)n1,Percent Effect,"30.3 µM, […]",53.9%
Cc1ccc(CN2C[C@@H]3CN(CC4CCOCC4)CCO[C@@H]3C2)s1.O=C(O)C(F)(F)F.O=C(O)C(F)(F)F,Percent Effect,"30.3 µM, […]",24.65%
Cc1nc(C(=O)N2CCCC2c2cncc(CN3CCCC3)n2)co1 (centres undefined),Percent Effect,"30.3 µM, […]",16.43%
COc1ccc(CC(=O)N2CCCC(n3nc(C)cc3C)C2)cc1F (centres undefined),Percent Effect,30 µM,18.37%
Cc1cs/c(=N/C(=O)c2csc(NCC(C)C)n2)[nH]1,Percent Effect,"30.3 µM, […]",8.971%
Cc1[nH]/c(=N\C(=O)c2csc(NCC(C)C)n2)sc1C,Percent Effect,"30 µM, 30.03 µM",87.72%
CCN(CC)C(=O)CCCNC(=O)c1csc(NC2CC2)n1,Percent Effect,"30.3 µM, […]",-2.373%
CC(C)(C)[S+]([O-])CCNC(=O)c1csc(NC2CC2)n1 (centres undefined),Percent Effect,"30.3 µM, […]",-31.46%
Cc1[nH]/c(=N\C(=O)c2csc(NC3CCCC3)n2)sc1C,Percent Effect,"30.3 µM, […]",100.1%
CC(C)CNc1nc(C(=O)/N=c2\[nH]nc(C(C)(C)C)s2)cs1,Percent Effect,"30 µM, 30.03 µM",-9.293%
Cc1[nH]/c(=N\C(=O)c2csc(NC3CC3)n2)sc1C,Percent Effect,"30 µM, 30.03 µM",70.25%
CN1CCN(C(=O)CCc2cc(Br)cs2)CC1,Percent Effect,"30.3 µM, […]",1.944%
O=C(Cc1ccsc1)N1CCN(CC2CC2)c2ncccc2C1.O=C(O)C(F)(F)F,Percent Effect,"30.3 µM, […]",13.41%
CC(C)c1cc(C(F)(F)F)n2nc(C3CCN(S(C)(=O)=O)C3)cc2n1 (centres undefined),Percent Effect,"30.3 µM, […]",14.63%
COc1ccc2[nH]cc(C(=O)N3C[C@@H](O)[C@H](N4CCOCC4)C3)c2c1,Percent Effect,"30.3 µM, […]",10.77%
COc1ccccc1OCc1cc(C(=O)N2CCOCC2CO)n[nH]1 (centres undefined),Percent Effect,"30.3 µM, […]",28.86%
CCc1ccc(CN(Cc2ccccc2)CC(C)CO)nc1 (centres undefined),Percent Effect,"30.3 µM, […]",7.862%
CC(C)OCCN1CCN(C(C)c2nc(C3CC3)no2)CC1 (centres undefined),Percent Effect,30 µM,6.668%
COCCN1CCN(C(C)c2nc(C3CC3)no2)CC1 (centres undefined),Percent Effect,30 µM,-7.952%
CC(c1nc(C2CC2)no1)N1CCN(CCS(C)(=O)=O)CC1 (centres undefined),Percent Effect,"30.3 µM, […]",50.3%
Clc1snnc1CN1CCN(c2nccs2)CC1,Percent Effect,"30.3 µM, […]",-11.24%
COc1ccccc1CC(C)CC(=O)N(C)Cc1cc(C)on1 (centres undefined),Percent Effect,"30.3 µM, […]",6.655%
CCC(CC(=O)NS(=O)(=O)C(C)C)c1ccccc1 (centres undefined),Percent Effect,"30.3 µM, […]",-1.743%
COc1ccccc1CC(=O)NS(C)(=O)=O,Percent Effect,"30 µM, 30.03 µM",11.96%
COc1ccccc1CC(C)CC(=O)NC(C)C (centres undefined),Percent Effect,"30.3 µM, […]",59.88%
COc1ccccc1CC(C)CC(=O)NS(=O)(=O)C(C)C (centres undefined),Percent Effect,"30.3 µM, […]",63.27%
COc1ccccc1CC(C)CC(=O)O (centres undefined),Percent Effect,"30.3 µM, […]",41.22%
Cc1cc(NC(=O)NCC(c2ccccc2)N2CCOCC2)n(C)n1 (centres undefined),Percent Effect,30 µM,18.5%
C1CC(CN2CCO[C@H]3[C@H](OCC4CC4)CC[C@@H]32)CCO1.O=C(O)C(F)(F)F,Percent Effect,"30 µM, 30.03 µM",5.211%
Cc1ccc(NC(=O)CC2Cn3ncnc3NC2=O)cc1C (centres undefined),Percent Effect,"30.3 µM, […]",22.77%
CN1CCOCC12CCN(c1ccc(C#N)cc1)CC2.O=C(O)C(F)(F)F,Percent Effect,"30.3 µM, […]",14.66%
COc1ccc(C2CCCN2C(=O)c2csc(NC(C)=O)n2)cc1 (centres undefined),Percent Effect,"30 µM, 30.03 µM",22.16%
Cc1cc(C(=O)NCCc2nc3c(s2)CCCC3)n(C)n1,Percent Effect,"30.3 µM, […]",29.87%
O=C1CCc2cc(-c3csc(CCN4CCOC4=O)n3)c(F)cc2N1,Percent Effect,"30.3 µM, […]",-11.05%
CC(C)c1nc(C2CCCN(C(=O)c3ccc4c(c3)COC4)C2)no1 (centres undefined),Percent Effect,30 µM,33.04%
Cc1occc1CNC(=O)C1(C)CCCN(C(=O)c2ccccc2)C1 (centres undefined),Percent Effect,"30.3 µM, […]",52.94%
Cc1occc1CNC(=O)C1(C)CCCN1C(=O)c1ccccc1 (centres undefined),Percent Effect,"30.3 µM, […]",-78.28%
CC(C)C(=O)N1CCC12CCCN(C(=O)c1ccccc1)C2 (centres undefined),Percent Effect,"30.3 µM, […]",9.102%

# Source: ChEMBL document CHEMBL3988442, “University of Dundee, Small-Polar-MMV Screening Library” (2021)
